Experimental data reported in PubChem BioAssay (NCATS).
Records with an inconclusive call do not appear. Unless noted, calls come from the whole dose curve; as a rule, active = well fitted curve in either direction with a large enough effect (not every such curve was filed as active); inconclusive = small, poorly fitted or top-dose-only effect, or another doubt; inactive = flat fitted curve, though single readings scatter.

What was measured:
[1] = AP1 Signaling Pathway (AID 357); details: ME-180 AP-1-bla reporter, EGF-induced, beta-lactamase ratio, 5 h; at 17.2 µM (top of the series) unless noted; note: % is set by controls: 0 for no effect and ±100 for the full control effect
Method in brief: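 ME-180 cells with beta-lactamase reporter under AP-1 response element, stimulated with EC50 EGF; compounds tested in titration series, 5 h at 37 °C. CCF4 substrate added 2.5 h at room temperature; 460/530 nm emission ratio gave %activity and AC50.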

[2] = NFAT Signaling Pathway (AID 444); details: Jurkat NFAT-bla M1, carbachol, beta-lactamase ratio, 5 h; at 17.2 µM (top of the series) unless noted;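 note: carbachol stimulus at about its EC50 of 1 µM final; % is set by controls: 0 for no effect and ±100 for the full control effect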
Method in brief: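 Jurkat cells carrying an NFAT-driven β-lactamase reporter and co-transfected muscarinic M1 receptor were treated with compound plus carbachol (1 uM final, an EC50 level) for 5 h at 37 °C. CCF4 loading followed for 1 h at RT; 460/530 nm ratio gave %activity.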

[3] = Stat Signaling Pathway (AID 446); details: ME-180 (cervical carcinoma) SIE beta-lactamase reporter, IL-6 stimulated, 5 h; at 17.2 µM (top of the series) unless noted;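 note: ME-180 cervical cancer cells given 40 pM IL-6 alongside compound; SIE-controlled beta-lactamase reporter measured as 460/530 nm FRET emission ratio; % is set by controls: 0 for no effect and ±100 for the full control effect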
Method in brief: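 FRET read-out (405 nm excitation, 460/530 nm emission) of a beta-lactamase reporter under a STAT-inducible element in ME-180 cervical carcinoma cells. Cells with compound receive 40 pM IL-6 for 5 h. Values are normalised to AC90 stimulation and AC90 JAK-inhibitor controls.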

[4] = target: Glucocorticoid receptor (Homo sapiens) (UniProt P04150); assay: GR-GFP Redistribution (AID 450;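 active = compounds whose dose series gives a full or clear partial fitted curve of increased nuclear translocation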; note: potency is the fitted concentration of half-maximal effect)
Chain of Glucocorticoid receptor (Homo sapiens) (P04150 whole entry, looked up): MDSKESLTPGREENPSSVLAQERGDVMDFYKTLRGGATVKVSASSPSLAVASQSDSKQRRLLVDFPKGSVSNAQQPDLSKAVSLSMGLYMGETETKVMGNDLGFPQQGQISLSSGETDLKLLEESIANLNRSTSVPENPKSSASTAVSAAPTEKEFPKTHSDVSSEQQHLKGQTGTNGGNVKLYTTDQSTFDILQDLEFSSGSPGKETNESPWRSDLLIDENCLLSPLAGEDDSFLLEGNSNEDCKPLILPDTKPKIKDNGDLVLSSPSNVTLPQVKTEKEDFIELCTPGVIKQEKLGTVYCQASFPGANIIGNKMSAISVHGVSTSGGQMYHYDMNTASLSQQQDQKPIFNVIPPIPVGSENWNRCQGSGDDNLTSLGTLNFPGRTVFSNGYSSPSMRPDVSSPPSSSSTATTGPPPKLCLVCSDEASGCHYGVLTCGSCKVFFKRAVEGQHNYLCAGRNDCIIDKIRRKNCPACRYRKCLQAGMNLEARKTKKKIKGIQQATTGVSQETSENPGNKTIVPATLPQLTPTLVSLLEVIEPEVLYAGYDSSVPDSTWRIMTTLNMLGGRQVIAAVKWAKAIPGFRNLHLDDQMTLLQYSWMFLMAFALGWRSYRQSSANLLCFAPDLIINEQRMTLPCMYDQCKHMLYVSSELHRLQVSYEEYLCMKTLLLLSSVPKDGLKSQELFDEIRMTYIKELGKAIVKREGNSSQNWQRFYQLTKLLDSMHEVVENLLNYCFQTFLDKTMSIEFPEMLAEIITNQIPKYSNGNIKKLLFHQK

O=C(Nn1cnnc1)C(c1ccccc1)c1ccccc1
inactive: activity change, negative = inhibition [1] 13.7% | activity change, negative = inhibition [2] -6.95% | activity, negative = inhibition [3] 3.83% | Potency [4] > 20.6 µM

CCC1SC(N)=NC1=O (stereo not drawn)
inactive: activity change, negative = inhibition [1] 2.7% | activity change, negative = inhibition [2] -3.13% | activity, negative = inhibition [3] -1.83% | Potency [4] > 20.6 µM

CCOC(=O)CC(=O)CSc1nnc2sc3ccccc3n12
inactive: activity change, negative = inhibition [1] 6.11% | activity change, negative = inhibition [2] -0.0909% | activity, negative = inhibition [3] 7.94% | Potency [4] > 20.6 µM

Cn1c(OCc2ccc3c(c2)OCO3)nc2c1c(=O)n(Cc1cccc(Cl)c1)c(=O)n2C
inactive: activity change, negative = inhibition [1] -15.5% | activity change, negative = inhibition [2] 1.55% | activity, negative = inhibition [3] -6.64% | Potency [4] > 20.6 µM

CC1(C2(O)CC(c3ccccc3)ON2)CCCCC1 (stereo not drawn)
inactive: activity change, negative = inhibition [1] 11.4% | activity change, negative = inhibition [2] -10.5% | activity, negative = inhibition [3] -1.99% | Potency [4] > 20.6 µM

CCOC(=O)C(C#N)C(Cc1ccccc1)c1ccco1 (stereo not drawn)
inactive: activity change, negative = inhibition [1] -10.1% | activity change, negative = inhibition [2] -8.09% | activity, negative = inhibition [3] -9.08% | Potency [4] > 20.6 µM

COC(=O)C(NC(C)=O)(Nc1ccc(Br)cc1)C(=O)OC
inactive: activity change, negative = inhibition [1] 8.16% | activity change, negative = inhibition [2] -1.04% | activity, negative = inhibition [3] 8.85% | Potency [4] > 20.6 µM

Cc1ccc2c(=O)c(CN(C)C3CCN(C)CC3)c(C)[nH]c2c1C
inactive: activity change, negative = inhibition [1] 0.184% | activity change, negative = inhibition [2] -6.29% | activity, negative = inhibition [3] 5.33% | Potency [4] > 20.6 µM

C#CC1CN(Cc2ccccc2)CC(C#C)N1C (stereo not drawn)
inactive: activity change, negative = inhibition [1] 9.35% | activity change, negative = inhibition [2] -2.08% | activity, negative = inhibition [3] 9.92% | Potency [4] > 20.6 µM

C=CCc1c(C)c(C#N)c2nc3ccccc3n2c1N1CCN(C)CC1
inactive: activity change, negative = inhibition [1] -17.1% | activity change, negative = inhibition [2] 4.5% | activity, negative = inhibition [3] 3.98% | Potency [4] > 20.6 µM

CCN(CC)CCN1C(=O)c2ccccc2NC1c1cc(OC)c(OC)c(OC)c1 (stereo not drawn)
inactive: activity change, negative = inhibition [1] 8.96% | activity change, negative = inhibition [2] 5.73% | activity, negative = inhibition [3] 10.5% | Potency [4] > 20.6 µM

COc1ccc2[nH]cc(C(=O)CN(C)CCc3ccc(OC)c(OC)c3)c2c1
inactive: activity change, negative = inhibition [1] -10.3% | activity change, negative = inhibition [2] 11.6% | activity, negative = inhibition [3] 6.57% | Potency [4] > 20.6 µM

COC(=O)c1sc(NC(=O)C(C)C)c(C(=O)OC)c1C
inactive: activity change, negative = inhibition [1] -5.18% | activity change, negative = inhibition [2] -9.07% | activity, negative = inhibition [3] 1.94% | Potency [4] > 20.6 µM

O=C(CC(c1ccc(F)cc1)c1ccco1)N1CCCC1 (stereo not drawn)
inactive: activity change, negative = inhibition [1] -6.27% | activity change, negative = inhibition [2] -22.2% | activity, negative = inhibition [3] -1.51% | Potency [4] > 20.6 µM

O=C(OCCN1CCOCC1)c1ccc2c(c1)OCCO2
inactive: activity change, negative = inhibition [1] -10% | activity change, negative = inhibition [2] 19.9% | activity, negative = inhibition [3] 6.54% | Potency [4] > 20.6 µM

Cc1cccc(N(CC(O)CN(C)C)S(=O)(=O)c2ccccc2)c1 (stereo not drawn)
inactive: activity change, negative = inhibition [1] -9.68% | activity change, negative = inhibition [2] -3.01% | activity, negative = inhibition [3] 3.62% | Potency [4] > 20.6 µM

CCc1c(C(=O)O)[nH]c2ccc(Br)cc12
inactive: activity change, negative = inhibition [1] 8.39% | activity change, negative = inhibition [2] -22% | activity, negative = inhibition [3] -0.02% | Potency [4] > 20.6 µM

COc1ccc(Nc2nnc(C)c3ccccc23)cc1C(N)=O
inactive: activity change, negative = inhibition [1] -4.55% | activity change, negative = inhibition [2] 10.7% | activity, negative = inhibition [3] -9.16% | Potency [4] > 20.6 µM

Cc1cc(N2C(=O)C(=O)/C(=C(/O)c3ccc(F)cc3)C2c2cccc(Br)c2)no1 (stereo not drawn)
inactive: activity change, negative = inhibition [1] -7.98% | activity change, negative = inhibition [2] 2.37% | activity, negative = inhibition [3] -29.1% | Potency [4] > 20.6 µM

CC(=O)Nc1cnc2ccccc2n1
inactive: activity change, negative = inhibition [1] 2.26% | activity change, negative = inhibition [2] -13.5% | activity, negative = inhibition [3] 7.01% | Potency [4] > 20.6 µM

CCc1nc(N2CCN(C(=O)c3ccccc3)CC2)c(C#N)c2c1COC(C)(C)C2
inactive: activity change, negative = inhibition [1] -17.6% | activity change, negative = inhibition [2] 21.3% | activity, negative = inhibition [3] -14% | Potency [4] > 20.6 µM

COC(=O)c1ccc(Cn2nnc3c(sc4nc(N5CCOCC5)c5c(c43)CCCC5)c2=O)o1
inactive: activity change, negative = inhibition [1] 0.759% | activity change, negative = inhibition [2] -21.1% | activity, negative = inhibition [3] -4.56% | Potency [4] > 20.6 µM

CCOC(=O)c1[nH]c2ccccc2c1NC(=O)CCN1CCN(C(=O)OCC)CC1
inactive: activity change, negative = inhibition [1] -2.19% | activity change, negative = inhibition [2] 1.86% | activity, negative = inhibition [3] -0.665% | Potency [4] > 20.6 µM

O=C(O)c1cc2cccc(S(=O)(=O)N3CCOCC3)c2cc1O
inactive: activity change, negative = inhibition [1] 7.94% | activity change, negative = inhibition [2] 0.851% | activity, negative = inhibition [3] 6.34% | Potency [4] > 20.6 µM

COC(=O)C(NC(C)=O)(Nc1ccccc1)C(=O)OC
inactive: activity change, negative = inhibition [1] 2.11% | activity change, negative = inhibition [2] -1.66% | activity, negative = inhibition [3] 13.2% | Potency [4] > 20.6 µM

O=c1/c(=C/c2ccccn2)sc2n1CN(c1ccccc1)CN=2
inactive: activity change, negative = inhibition [1] 0.239% | activity change, negative = inhibition [2] -24.9% | activity, negative = inhibition [3] 5.04% | Potency [4] > 20.6 µM

CCc1nc(NCC(C)C)c(C#N)c2c1COC(C)(C)C2
inactive: activity change, negative = inhibition [1] -11.6% | activity change, negative = inhibition [2] -0.964% | activity, negative = inhibition [3] 1.74% | Potency [4] > 20.6 µM

Cc1cc(C)n(CC2CC(=O)N(c3ccc(Cl)c(Cl)c3)C2=O)n1 (stereo not drawn)
inactive: activity change, negative = inhibition [1] -14.3% | activity change, negative = inhibition [2] -11.5% | activity, negative = inhibition [3] 0.577% | Potency [4] > 20.6 µM

COc1ccc(-c2nc3n(n2)C(=O)CC(c2ccco2)S3)cc1 (stereo not drawn)
inactive: activity change, negative = inhibition [1] -9.14% | activity change, negative = inhibition [2] 0.813% | activity, negative = inhibition [3] -11.3% | Potency [4] > 20.6 µM

CCC(CC)C1C(C#N)=C(N)Oc2n[nH]c(C)c21 (stereo not drawn)
inactive: activity change, negative = inhibition [1] -22.7% | activity change, negative = inhibition [2] -13.2% | activity, negative = inhibition [3] -16.5% | Potency [4] > 20.6 µM

O=C(Nc1ccccc1C(=O)NCCCn1ccnc1)c1ccccc1
inactive: activity change, negative = inhibition [1] 1.7% | activity change, negative = inhibition [2] 5.76% | activity, negative = inhibition [3] 3.12% | Potency [4] > 20.6 µM

COC(=O)c1ccc(Cn2c(O)c(N=O)c3ccccc32)o1
inactive: activity change, negative = inhibition [1] -14.4% | activity change, negative = inhibition [2] 18.3% | activity, negative = inhibition [3] 3.14% | Potency [4] > 20.6 µM

COC(=O)c1ccc(N2C(=O)CC(N3CCN(C(=O)c4ccco4)CC3)C2=O)cc1 (stereo not drawn)
inactive: activity change, negative = inhibition [1] 3.9% | activity change, negative = inhibition [2] -1.87% | activity, negative = inhibition [3] 0.889% | Potency [4] > 20.6 µM

Cn1cccc1/C=N/n1cnnc1
inactive: activity change, negative = inhibition [1] -2.1% | activity change, negative = inhibition [2] -1.22% | activity, negative = inhibition [3] 4.51% | Potency [4] > 20.6 µM

CC(C)Cn1cnc2c(c1=O)c1nc3ccccc3nc1n2Cc1ccc2c(c1)OCO2
inactive: activity change, negative = inhibition [1] -7.49% | activity change, negative = inhibition [2] 8.7% | activity, negative = inhibition [3] -6.69% | Potency [4] > 20.6 µM

CCCC(C)n1[nH]c(=O)cc1N (stereo not drawn)
inactive: activity change, negative = inhibition [1] 11.2% | activity change, negative = inhibition [2] 8.48% | activity, negative = inhibition [3] 3.57% | Potency [4] > 20.6 µM

O=C(Nc1nccs1)NC(C(F)(F)F)C(F)(F)F
inactive: activity change, negative = inhibition [1] -10.3% | activity change, negative = inhibition [2] 9.14% | activity, negative = inhibition [3] 10.4% | Potency [4] > 20.6 µM
